# Measured values: PubChem BioAssay (NCATS)
# Records with an inconclusive call do not appear. A number with no mark means an inactive call. Active and inactive are the calls of the source. Calls come from the whole dose curve; as a rule, active = well fitted curve in the direction sought with a large enough effect; inconclusive = small, poorly fitted or top-dose-only effect, or another doubt; inactive = no such curve, though single readings can be large; an effect the other way counts as inactive or inconclusive.
# Test system: Zika virus NS2B-NS3 protease (unlinked complex)
# Assay: Confirmatory screen GU AMC qHTS for Zika virus inhibitors (AID 1347153); note: nearly all actives have a fitted effect of over 70% in size;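 for Potency: enzyme at 25 nM with substrate at 10 µM below its Km of 18.3 µM; potency is the fitted concentration of half-maximal effect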;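 for activity, negative = inhibition: percent inhibition with 0% = no inhibitor control and 100% = no enzyme control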
# Conditions: Recombinant NS2B-NS3 protease, AMC substrate fluorescence; series mostly up to 57.1 µM; activity, negative = inhibition: at the top concentration
# Summary of the method: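 Compounds were preincubated 15 min at room temperature with 25 nM noncovalent NS2B-NS3 protease at pH 8.0; AMC substrate added at 10 microM and 15-min fluorescence gain (340/450 nm) converted to percent inhibition, fitted 4-parameter.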
Compound,Potency,"activity, negative = inhibition [%]"
CN1C[C@@H]2C[C@H]1CN2c1cc2c(cc1F)c(=O)c(C(=O)O)cn2C1CC1,16.7 µM (active),–
O=C(O)Cn1c(C(=O)Nc2nc(-c3ccccc3Cl)cs2)cc2ccccc21,24.1 µM (active),–
O=C(O)[C@@H]1[C@H]2C[C@H]3c4[nH]c5ccccc5c4CCN3C[C@@H]2CC[C@@H]1O,–,-7.31

# Test system: Zika virus NS2B-NS3 protease
# Assay: Primary screen GU AMC qHTS for Zika virus inhibitors (AID 1347154); note: nearly all actives have a fitted effect of over 70% in size; note: potency is the fitted concentration of half-maximal effect;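 for activity change, negative = inhibition: 0% = no-inhibitor control and -100% = no-enzyme control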
# Conditions: Zika NS2B-NS3 unlinked protease, AMC fluorogenic substrate; series mostly up to 54.1 µM; activity change, negative = inhibition: at the top concentration
# Summary of the method: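 Unlinked Zika NS2B hydrophilic domain–NS3 protease complex at 25 nM in 10 mM Tris-HCl pH 8.0, 0.01% Tween 20, with an AMC peptide substrate. Fluorescence change (340/450 nm) over 15 min at room temperature, normalized to controls, fitted to 4-parameter Hill.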
Compound,"activity change, negative = inhibition",Potency
O=C(Cn1ccnc1[N+](=O)[O-])NCCO,-2.36%,–
COc1ccc(C(=O)N2CCN(CC(=O)N3CCOCC3)CC2)cc1,0.679%,–
NC(N)=NCCN1CCCCCCC1,-2.2% [at 0.59 µM],–
COC(=O)N/N=C/c1c[n+]([O-])c2ccccc2[n+]1[O-],-10.9%,–
CN1C[C@@H]2C[C@H]1CN2c1cc2c(cc1F)c(=O)c(C(=O)O)cn2C1CC1,–,8.82 µM (active)
C[N+](C)(C)CC(O)CC(=O)[O-] (centres undefined),-0.987%,–
O=C(O)CCCc1ccccc1,–,inactive
Cc1cc(C)nc(NS(=O)(=O)c2ccc(N)cc2)n1,0.367%,–
NC(N)=NS(=O)(=O)c1ccc(N)cc1,-1.46%,–
CC(CSC(=O)c1ccccc1)C(=O)N1C[C@@H](Sc2ccccc2)C[C@H]1C(=O)O (some centres undefined),7.5% [at 25.8 µM],–
Nc1ncnc(Nc2ccccc2)n1,-3.33%,–
COc1ccccc1OC(=O)Oc1ccccc1OC,-0.417%,–
Cc1cc(C)c(NC(=O)CN(CC(=O)O)CC(=O)O)c(C)c1Br,-1.94%,–
Cc1cc(OI)c(C(C)C)cc1-c1cc(C(C)C)c(OI)cc1C,-11.5%,–
CCc1nnc(NS(=O)(=O)c2ccc(N)cc2)s1,2.05%,–
CC1CC(OC(=O)c2ccccc2O)CC(C)(C)C1 (centres undefined),0.356%,–
CC(C)CCOC(=O)c1ccc(N(C)C)cc1,-5.3%,–

Compound,"activity change, negative = inhibition",Potency
CNCc1ccccc1,2.73%,–
CC1CCN(CCCC(=O)c2ccc(F)cc2)CC1,–,inactive
CCOc1ccccc1O[C@H](c1ccccc1)[C@H]1CNCCO1,–,inactive
CC(=O)N(CC(O)CN(C(C)=O)c1c(I)c(C(=O)NCC(O)CO)c(I)c(C(=O)NCC(O)CO)c1I)c1c(I)c(C(=O)NCC(O)CO)c(I)c(C(=O)NCC(O)CO)c1I (centres undefined),-5.77%,–
Cc1ccc(S(=O)(=O)NC(=O)NC2CCCCCCC2)cc1,1.13%,–
CC(CN(C)C)C(C)(O)Cc1ccc(Cl)cc1 (centres undefined),-7.44%,–
Cc1ccccc1N=Nc1ccc(N=Nc2c(O)ccc3ccccc23)c(C)c1,-4.01%,–
NC(=O)NC1NC(=O)NC1=O (centres undefined),-2.17%,–
CN1C(C)(C)CCCC1(C)C,3.04%,–
CC(C)(C)C(=O)OCOC(=O)[C@@H]1N2C(=O)[C@@H](NC(=O)[C@H](N)c3ccccc3)[C@H]2SC1(C)C,-7.49%,–
CC(C)CCCC(C)CCCC(C)CCCCC(C)CCCC(C)CCCC(C)C (centres undefined),0.976%,–
O=C(OOC(=O)c1ccccc1)c1ccccc1,-3.25%,–
CC(=O)Nc1ccc(OCCOCCOc2ccc(NC(C)=O)cc2)cc1,6.29%,–
CC(C)C[C@@H](N)C(=O)O,-2.56% [at 25.8 µM],–
Cc1cc(NC(=O)C2=C(O)c3ccccc3S(=O)(=O)N2C)no1,-1.22%,–
O=C(O)c1cc(=O)c2ccccc2o1,-1.26%,–
CN1CC(=O)NC1=N,-0.671%,–

# Test system: not listed separately
# Assay: Confirmatory screen NINDS Rhodamine qHTS for Zika virus inhibitors (AID 1347161); note: nearly all actives have a fitted effect of over 60% in size; note: potency is the fitted concentration of half-maximal effect;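 for activity change, negative = inhibition: purified Zika NS2B-NS3 protease with linked NS2B cofactor domain and Rhodamine110 peptide substrate; plate controls were no-inhibitor control for no effect and no-enzyme control for full effect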
# Conditions: purified enzyme assay, Rhodamine110 substrate fluorescence, 15 min; series mostly up to 64.7 µM; activity change, negative = inhibition: at the top concentration
# Summary of the method: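 Each compound, titrated, sat 15 min with 25 nM linked protease before 1.5 microM Rhodamine110 substrate went in. Fluorescence gain over the next 15 min, in pH 8.0 Tris with Tween 20, gave Hill-fitted curves.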
Compound,"activity change, negative = inhibition [%]",Potency
CN1C[C@@H]2C[C@H]1CN2c1cc2c(cc1F)c(=O)c(C(=O)O)cn2C1CC1,-30.5,–
O=C(O)Cn1c(C(=O)Nc2nc(-c3ccccc3Cl)cs2)cc2ccccc21,–,3.93 µM (active)
O=C(O)[C@@H]1[C@H]2C[C@H]3c4[nH]c5ccccc5c4CCN3C[C@@H]2CC[C@@H]1O,–,12.4 µM (active)

# Test system: not listed separately
# Assay: Vero cells viability qHTS for Zika virus inhibitors (AID 1347167); note: % is set by controls: 0 for no effect and ±100 for the full control effect
# Conditions: cytotoxicity counter-screen (Zika); series mostly up to 45.9 µM; activity change, negative = cytotoxicity: at the top concentration
# Summary of the method: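 qHTS titration; 24-48 h compound exposure, 37 degrees C/5% CO2; DMEM, 4% FBS; CellTiter Glo ATP luminescence.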
row,Compound,"activity change, negative = cytotoxicity"
1,CN1C[C@@H]2C[C@H]1CN2c1cc2c(cc1F)c(=O)c(C(=O)O)cn2C1CC1,-6.91% [at 26.9 µM]
2,O=C(O)Cn1c(C(=O)Nc2nc(-c3ccccc3Cl)cs2)cc2ccccc21,-3.62%
3,O=C(O)[C@@H]1[C@H]2C[C@H]3c4[nH]c5ccccc5c4CCN3C[C@@H]2CC[C@@H]1O,-3.61%

# Test system: not listed separately
# Assay: HepG2 cells viability qHTS for Zika virus inhibitors (AID 1347168); note: % is set by controls: 0 for no effect and ±100 for the full control effect
# Conditions: Zika counter-screen; series mostly up to 45.9 µM; activity change, negative = cytotoxicity: at the top concentration
# Excerpt: Avindra Nath, Ph.D., National Institute of Neurological Disorders and Stroke (NINDS), Bethesda, MD
# Radhakrishnan Padmanabhan, Ph.D., Georgetown University (GU), Washington D.C.
# Zika Virus causes congenital defects, including microcephaly and is associated with Guillain-Barre syndrome, eningoencephalitis and myelitis in infected adult. […] Using a target-based approach, we hope to establish a screening paradigm to uncover novel, cell-active NS2B-NS3 protease (Zika Virus) specific inhibitors from NCATS' collection of small molecules using qHTS.
# Four assay panel was created to identify potential Zika Virus inhibitors. Namely, (1) GU unlinked NS2B-NS3 AMC tagged protease qHTS, (2) GU unlinked NS2B-NS3 Rhodamine tagged protease qHTS, (3) NINDS linked NS2B-NS3 AMC tagged protease qHTS, (4) NINDS linked NS2B-NS3 Rhodamine tagged protease qHTS. Identified inhibitors were screened against the Vero and HepG2 cell viability assays using CellTiter Glo to exclude cytotoxic compounds.
# Early Translation Branch (ETB)
# National Center for Advancing Translational Sciences (NCATS), Rockville, MD
# National Institute of Health (NIH), Bethesda, Maryland
# Vero and HepG2 Cell Viability Assay:
# Vero and HepG2 cell cytotoxicity were determined using a luminescent readout with CellTiter Glo reagent (Promega, Madison, WI), which is based on measuring the ATP content within cells. Briefly, 4 microL of Vero or HepG2 cells at 2.5 x 10^5 cells/mL in DMEM containing 4% FBS were dispensed into 1536-well solid bottom tissue treated white plate using a Multidrop Combi dispenser (Thermo Scientific). Plates were incubated at 37 degrees C, 95% humidity, and 5% CO2 overnight to allow for cell attachment. Compounds were dissolved in DMSO at different concentrations and transferred via pintool (Wako Automation), for a final concentration of 0.029 µM - 57 microM. Plates were again incubated for 24 to 48 hours, followed by a 2 microL addition of CellTiter Glo. Finally, plates were incubated for 30 minutes at 37 degrees C and 5% CO2 before being read on a ViewLux (Perkin Elmer) for luminescence.
row,Compound,"activity change, negative = cytotoxicity"
1,CN1C[C@@H]2C[C@H]1CN2c1cc2c(cc1F)c(=O)c(C(=O)O)cn2C1CC1,-0.0193% [at 26.9 µM]
2,O=C(O)Cn1c(C(=O)Nc2nc(-c3ccccc3Cl)cs2)cc2ccccc21,6.94%
3,O=C(O)[C@@H]1[C@H]2C[C@H]3c4[nH]c5ccccc5c4CCN3C[C@@H]2CC[C@@H]1O,2.36%

# Test system: not listed separately
# Assay: Tertiary RLuc qRT-PCR qHTS assay for Zika virus inhibitors (AID 1347169); note: top concentration of the series differs between compounds; % is set by controls: 0 for no effect and ±100 for the full control effect; nearly all actives have a fitted effect of over 55% in size
# Conditions: infected Vero cells, reporter luminescence, 48-72 h; series mostly up to 45.9 µM; activity change, negative = inhibition: at the top concentration
# Summary of the method: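 Inhibition of ZIKV-RLuc replication in Vero cells, read as Renilla luminescence 1-1.5 hrs after live-cell substrate addition, following 48-72 hrs infection at MOI 1-2 in presence of compound.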
row,Compound,"activity change, negative = inhibition"
1,CN1C[C@@H]2C[C@H]1CN2c1cc2c(cc1F)c(=O)c(C(=O)O)cn2C1CC1,10.1% [at 26.6 µM]
2,O=C(O)Cn1c(C(=O)Nc2nc(-c3ccccc3Cl)cs2)cc2ccccc21,-13.3%
3,O=C(O)[C@@H]1[C@H]2C[C@H]3c4[nH]c5ccccc5c4CCN3C[C@@H]2CC[C@@H]1O,-7.27%
